Sampled rows, rich in hits. Any-hit rate of the full collection: about 18%.
CtBP-E1A inh – CtBP/E1A binding inhibition | activity change, % (no concentration beside the values) | actives 0.49% (n = 340,000) | AID 651724 | AlphaScreen GST-E1A/His-CtBP binding, 1536-well; stronger effect = lower value; in the data active = activity change below about -65%; inconclusive = mostly about -30% to -63%
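Protein mix (5X: 125 nM each GST-E1A, His-CtBP) was incubated with pinned compound 2 h at 37 deg C in dark, in 50 mM Tris pH 8.0 buffer with 300 mM NaCl. Glutathione donor and nickel acceptor beads followed; AlphaScreen signal read after 1 h.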
TDP1 block – inhibitors of human tyrosyl-DNA phosphodiesterase TDP1 | AID 485290 | recombinant TDP1, AlphaScreen DNA substrate cleavage | Potency, µM (doses to about 130 µM), without a hit: at the top dose activity change, negative = inhibition, actives largely listed as inhibitors | actives 0.28% (n = 350,000); also: potency is read from the fitted curve at half-maximal effect; nearly all actives have a fitted effect of over 40% in size
Target sequence (Q9NUW8 whole entry, looked up): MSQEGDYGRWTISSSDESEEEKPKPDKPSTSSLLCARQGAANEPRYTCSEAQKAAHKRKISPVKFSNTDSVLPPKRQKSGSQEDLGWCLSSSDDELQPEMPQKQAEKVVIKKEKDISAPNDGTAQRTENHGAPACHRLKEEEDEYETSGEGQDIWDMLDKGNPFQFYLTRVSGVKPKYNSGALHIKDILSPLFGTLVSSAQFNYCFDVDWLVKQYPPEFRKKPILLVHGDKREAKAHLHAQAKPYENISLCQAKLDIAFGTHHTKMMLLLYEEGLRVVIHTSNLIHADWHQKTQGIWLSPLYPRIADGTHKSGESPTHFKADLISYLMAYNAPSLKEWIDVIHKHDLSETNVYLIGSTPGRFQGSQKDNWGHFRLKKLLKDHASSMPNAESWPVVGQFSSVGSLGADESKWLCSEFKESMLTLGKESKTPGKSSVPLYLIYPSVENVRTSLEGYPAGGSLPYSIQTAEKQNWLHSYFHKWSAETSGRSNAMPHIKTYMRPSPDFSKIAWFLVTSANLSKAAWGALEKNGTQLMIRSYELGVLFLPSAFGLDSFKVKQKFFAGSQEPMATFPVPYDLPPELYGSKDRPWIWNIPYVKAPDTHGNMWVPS
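Here, a 5' biotin and 3' phosphotyrosine-FITC DNA oligonucleotide reports Tdp1 activity: intact substrate bridges AlphaScreen beads, while cleavage leaves a 3' phosphate and drops signal. All incubations at room temperature.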
TDP1 cell noCPT – qHTS for Inhibitors of human tyrosyl-DNA phosphodiesterase 1 (TDP1): qHTS in cells in absence of CPT; DT40 Tdp1-/- hTDP1 cells, no CPT, ATP luminescence, 48 h; Potency, µM (highest dose often 46.2 µM), for inactives: at the highest dose activity change, negative = growth inhibition, hits mostly inhibitors; actives 15% (n = 420,000); also: potency is read from the fitted curve at half-maximal effect; nearly all actives have a fitted effect of over 55% in size
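Luminescent ATP content (CellTiter-Glo) served as the growth readout. Knockout chicken DT40 cells expressing human TDP1 were exposed to compounds without camptothecin for a minimum 48 hr at 37 °C.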
IL1B secr inh – inflammasome signaling inhibition, IL-1 beta readout; THP-1 LPS/ATP IL-1B secretion, AlphaLISA, 16 h; stronger effect = lower value; activity change, % at 57.5 µM; actives 4.7% (n = 360,000); in the data active = activity change below about -50%; inconclusive = mostly about -30% to -49%
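THP-1 cells pretreated 1 hr with compounds (up to 57.5 uM final), then stimulated with LPS (250 ng/mL final) plus ATP (1.25 mM final); secreted IL-1B measured by AlphaLISA after 16 hr, decreased signal indicating inhibition.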
DT40 TDP1 CPT – DT40-hTDP1 cell growth loss with CPT | actives 12% (n = 420,000) | AID 686979 | chicken DT40 Tdp1-/-;hTDP1 cells + 20 nM CPT, ATP luminescence, 48 h | Potency, µM (series often up to 46.2 µM), for inactives: top-dose activity change, negative = growth inhibition, usual class: inhibitors; also: potency is read from the fitted curve at half-maximal effect; nearly all actives have a fitted effect of over 55% in size
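Chicken DT40 Tdp1-/- cells stably complemented with human TDP1 were seeded at 400 cells/well in medium containing 20 nM camptothecin, exposed to pin-transferred compounds, and grown at 37 °C for at least 48 hr. Viability was read as ATP luminescence.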
Six1-Eya2 blk – inhibitors of human Six1/Eya2 interaction. AID 651725. AlphaScreen GST-Six1/His-Eya2 binding, biochemical; stronger effect = lower value. activity change, % (no concentration beside the values). actives 0.56% (n = 360,000). Q15475+O00167; in the data active = activity change below about -65%; inconclusive = mostly about -30% to -63%
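AlphaScreen with GST-Six1 and His-Eya2 (5X mix: 250 nM and 500 nM), glutathione donor and nickel acceptor beads; buffer 50 mM Tris pH 8.0, 300 mM NaCl, 1 mM TCEP; 1 h at 37 C in the dark.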
* hit, by the source's call; ? = inconclusive; nt = no result given; [ ] = dose if it differs, or a comment. Unless noted, calls follow the shape of the dose curve; as a rule, active = well fitted curve in the direction sought with a large enough effect; inconclusive = small, poorly fitted or top-dose-only effect, or another doubt; inactive = no such curve, though single readings can be large; an effect the other way counts as inactive or inconclusive. % is scaled to controls: 0 for no effect and ±100 for the full control effect.

SMILES	CtBP-E1A inh	TDP1 block	TDP1 cell noCPT	IL1B secr inh	DT40 TDP1 CPT	Six1-Eya2 blk
CN(CC(=O)Nc1ccc(N2CCOCC2)cc1)C(=O)CCCOc1ccc(Cl)cc1Cl	-16	1%	?	-17	9.2µM*	?
CCc1nc(SC)ncc1C(=O)N1CCN(c2cc(C)ccc2C)CC1	nt	4%	15µM*	nt	-25%	nt
O=C(Nc1ccc(Cl)c(Cl)c1)N(Cc1c[nH]c2ccccc12)C1CCCCC1	nt	2%	9.2µM*	nt	5.8µM*	nt
Cc1cc(C)c(NC(=O)C(C)Sc2nc3ccc(N4C(=O)c5ccccc5C4=O)cc3s2)c(C)c1 (configuration not stated)	6	-3%	35µM*	1	?	3
O=C(CCN1C(=O)/C(=C\c2cccc(Br)c2)SC1=S)NCCCN1CCOCC1	-18	14%	?	-20	?	0
COc1ccc(CN(C)CC2CCCN(CCc3ccc(F)cc3)C2)c(OC)c1OC (configuration not stated)	-23	nt	15µM*	nt	23µM*	-11
CCN(Cc1cnn(C)c1)C(=O)c1ccc(OC2CCN(S(=O)(=O)N(C)C)CC2)cc1	2	-2%	1%	-68*	-11%	-2
CCc1cccc(C)c1NC(=S)N1CCCC1C(=O)O (configuration not stated)	-5	1%	12%	5	-7%	4
Cc1ccc(C(C)(C)C)c(OCC(=O)NCCc2nc3ccccc3[nH]2)c1	nt	-1%[2.28 µM]	7.3µM*	nt	13µM*	nt
C[C@@H]1CCC(=O)N(C[C@@H](C)CSc2ccc(Br)cc2)CC1	2	-12%	18µM*	-19	?	-2
CN(Cc1ccc(Cl)cc1)C(CCc1ccccc1)C(=O)NC1CCCCC1 (configuration not stated)	12	nt	15µM*	43	?	10
O=C1N[C@@H](Cc2c[nH]c3ccccc23)COC(=O)[C@H](Cc2ccc(F)cc2)C/C=C\C[C@@H]1CC(=O)N(CCO)Cc1ccccc1	-7	3%	?	-24	?	-6
O=C(CSc1nc(-c2ccc(F)cc2)cs1)N1CCN(C(=O)c2ccco2)CC1	2	2%	?	20	-20%	-2
O=C(Nc1ccc2oc(=O)ccc2c1)c1ccc(-c2ccccc2[N+](=O)[O-])o1	-2	nt	?	23	1%	-19
COc1cc2c(NC3CCN(C)CC3)nc(N3CCCN(C)CC3)nc2cc1OCCCCCC(N)=O	nt	nt	?	nt	7%	nt
O=C(C[n+]1cccc(O)c1)Nc1ccc(Br)cc1	1	-3%	-3%	21	1%	4
O=C(O)c1nnsc1-c1csnn1	-11	nt	-10%	4	6%	9
Cc1[nH]nc2ncc(C(=O)c3cc(Cl)cc(Cl)c3O)cc12	-25	6%	-13%	31	-10%	-19
C[C@@H]1C[C@H](OC(=O)c2ccccc2O)CC(C)(C)C1	nt	8%[21 µM]	nt	nt	nt	nt
CCOC(=O)c1c(NC(C)=O)sc2c1CCC(C=NCCCN(CC)CC)=C2Sc1ccccc1	-10	nt	13µM*	-97*	15µM*	-10
O=C(CSc1nc2ccccc2c(=O)n1NC(=O)c1ccccc1)c1ccc(Cl)cc1	-26	5%	?	?	?	-26
CCc1ccc(CNC(=O)c2ccc(NC(=O)N3CCSc4ncccc43)cc2)cc1	nt	3%	?	nt	?	nt
O=C(NC1CC1)C1CCN(c2ncnc3c2sc2cccc(F)c23)CC1	-2	4%	16µM*	-17	23µM*	-8
Clc1cccc(Nc2nc(-c3ccncc3)cs2)c1	-4	3%	?	-61*	?	1
CCCCn1c(/C=N/Nc2nc3ccccc3[nH]2)nc2ccccc21	-3	11%	5.2µM*	69	4.6µM*	-23
SMILES	CtBP-E1A inh	TDP1 block	TDP1 cell noCPT	IL1B secr inh	DT40 TDP1 CPT	Six1-Eya2 blk
Cn1cncc1C#Cc1c(C=O)[nH]c2ccccc12	-7	-3%	10µM*	16	5.8µM*	-15
CCOC(=O)c1cc(-c2ccccc2)n(CC(=O)NCc2ccccc2OC)c1C	nt	0%	16µM*	nt	16µM*	nt
CSCCC(NC(=O)c1ccccc1Br)C(=O)N1CCN(C/C=C/c2ccccc2)CC1 (configuration not stated)	nt	nt	?	-12	2.6µM*	-9
Cc1cccc(CSc2cn(CC(=O)N3CCCCC3)c3ccccc23)c1	nt	0%	21µM*	nt	?	nt
CCn1nc(C)c2c(-c3ccccc3)cc(=O)n(C(C)C(=O)NCCc3ccc(OC)c(OC)c3)c21 (configuration not stated)	nt	8%	?	nt	?	nt
O=C(N[C@H]1C/C=C\C[C@@H](CC(=O)N(CCO)Cc2ccccc2)C(=O)N2CCC[C@H]2COC1=O)OCC1c2ccccc2-c2ccccc21	-8	-10%	18µM*	33	13µM*	8
NC(=O)c1cccc(-c2ccnc3c2CC(C(=O)NCCc2ccccc2)O3)c1 (configuration not stated)	-12	nt	23µM*	1	15µM*	-15
CCC1C(=O)Nc2ccccc2N1C(=O)COc1ccccc1 (configuration not stated)	11	2%	1%	4	-26%	7
CS(=O)(=O)c1ccc2nc(NC(=O)c3ccccc3)sc2c1	8	nt	?	18	-27%	-1
c1ccc(OCc2nn3c(Cn4cnc5ccccc54)nnc3s2)cc1	-15	0%	?	17	16µM*	0
Cc1ccc(CNC(=O)c2cccn2-c2nnc(N3CCCC3)s2)cc1	nt	5%	?	nt	?	nt
Cc1nn(Cc2ccccc2Cl)c2sc(C(=O)NC(C)(C)C)cc12	5	1%	?	5	-1%	-1
COc1cc(C(=O)NCc2nnc(SCC(=O)N3CCCCCC3)o2)cc(OC)c1OC	-5	-2%	1%	4	-5%	8
COc1cc(/C=C2/C(=O)CNC2=O)ccc1O	1	6%	29%	26	4%	1
CCN(CC)S(=O)(=O)c1ccc2oc(C(=O)NCC3COc4ccccc4O3)c(C)c2c1 (configuration not stated)	-5	11%	23µM*	-9	?	-2
CN(CCO)c1c2c(nc3cc(-c4cccc(F)c4)nn13)CCCC2	-5	-9%	21µM*	-25	?	-3

Assay outcomes from PubChem.
